# G9a inh = inhibitors of human histone lysine methyltransferase G9a; AID 504332; actives 8.8% (n = 350,000); Q96KQ7; G9a H3K9 monomethylation, AlphaScreen, 2 h; Potency, µM (top dose mostly 102 µM), for the others: at the highest dose activity, negative = inhibition, usual class: inhibitors; further: on the % scale 0 is the no-effect control and ±100 the full control effect; nearly all actives have a fitted effect of over 75% in size
#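 Compounds were preincubated with 20 nM G9a for 15 min, after which biotinylated H3K9 peptide (500 nM) and SAM (20 uM) started a 2 h room-temperature reaction. Monomethylated product was quantified by antibody-based AlphaScreen chemiluminescence.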
# JMJD2A Tudor inh = JMJD2A Tudor domain (human) inhibition; AlphaScreen JMJD2A-Tudor / H3K4me3 peptide binding; Potency, µM (highest dose often 114 µM), for inactives: at the top dose activity change, negative = inhibition, actives largely listed as inhibitors; actives 4.4% (n = 390,000); AID 504339; further: on the % scale 0 is the no-effect control and ±100 the full control effect; nearly all actives have a fitted effect of over 50% in size
# Target sequence (O75164 whole entry, looked up, the tested form may be a part): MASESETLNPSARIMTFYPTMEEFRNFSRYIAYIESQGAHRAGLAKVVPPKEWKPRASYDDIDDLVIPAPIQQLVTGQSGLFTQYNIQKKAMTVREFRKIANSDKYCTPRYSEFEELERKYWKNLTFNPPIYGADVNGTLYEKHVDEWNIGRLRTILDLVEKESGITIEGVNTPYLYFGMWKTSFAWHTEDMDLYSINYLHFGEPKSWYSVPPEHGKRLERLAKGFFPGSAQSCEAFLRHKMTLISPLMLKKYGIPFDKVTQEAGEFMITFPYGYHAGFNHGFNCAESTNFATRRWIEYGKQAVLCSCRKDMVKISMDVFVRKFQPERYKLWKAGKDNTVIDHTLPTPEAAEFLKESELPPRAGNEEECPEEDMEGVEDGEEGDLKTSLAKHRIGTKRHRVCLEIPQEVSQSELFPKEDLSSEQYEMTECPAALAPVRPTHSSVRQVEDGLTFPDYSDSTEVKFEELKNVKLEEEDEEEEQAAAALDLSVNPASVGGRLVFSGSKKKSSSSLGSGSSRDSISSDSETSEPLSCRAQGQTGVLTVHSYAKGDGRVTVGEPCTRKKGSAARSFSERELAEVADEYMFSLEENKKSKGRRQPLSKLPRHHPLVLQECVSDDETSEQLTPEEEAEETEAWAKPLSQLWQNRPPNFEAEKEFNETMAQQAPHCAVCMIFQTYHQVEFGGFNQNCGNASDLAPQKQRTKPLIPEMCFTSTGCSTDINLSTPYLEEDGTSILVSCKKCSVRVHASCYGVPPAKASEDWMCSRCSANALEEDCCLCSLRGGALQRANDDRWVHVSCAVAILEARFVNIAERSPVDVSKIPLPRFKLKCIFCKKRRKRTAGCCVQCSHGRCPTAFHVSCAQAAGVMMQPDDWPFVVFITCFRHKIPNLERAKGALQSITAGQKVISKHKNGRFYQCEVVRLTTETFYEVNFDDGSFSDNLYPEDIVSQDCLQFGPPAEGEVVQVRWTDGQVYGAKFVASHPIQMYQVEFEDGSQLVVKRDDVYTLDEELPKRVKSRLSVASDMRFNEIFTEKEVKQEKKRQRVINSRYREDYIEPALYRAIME
# HP1b chromo inh = HP1-beta chromodomain-methylated histone interaction inhibition; P83916; AlphaScreen HP1-beta / biotin-H3K9me3 peptide binding; Potency, µM (series often up to 114 µM), for the others: top-dose activity change, negative = inhibition, actives largely listed as inhibitors; actives 0.56% (n = 390,000); AID 540317; further: nearly all actives have a fitted effect of over 70% in size
#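 HP1-beta protein (50 nM final) preincubated 30 min at room temperature with biotinylated H3(1-18)K9me3 peptide (50 nM) in PBS pH 7.4, 0.01% Tween-20, then compound added for 30 min. AlphaScreen streptavidin donor/nickel chelate acceptor beads (10 ug/mL final), 30 min dark, luminescence read.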
# BAZ2B inh = blocks human BAZ2B | Q9UIF8 | AlphaScreen BAZ2B-H3K14Ac peptide displacement | Potency, µM (top dose mostly 114 µM), for inactives: top-dose activity change, negative = inhibition, most hits filed as inhibitors | actives 4.4% (n = 360,000); further: on the % scale 0 is the no-effect control and ±100 the full control effect; nearly all actives have a fitted effect of over 60% in size
#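 Complex of BAZ2B and biotin-H3K14Ac (50 nM apiece) forms over 30 min at RT, then faces library compounds up to 110 uM for another 30 min; AlphaScreen beads added, 20 min dark incubation, luminescence read.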
# Sfp inh = Sfp phosphopantetheinyl transferase inhibition; Q9F4F7; Biochemical Sfp PPTase activity, qHTS; Potency, µM, for the others: largest response in the series, negative = inhibition, hits mostly inhibitors; actives 3.5% (n = 310,000); AID 1490;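 further: the enzyme is Sfp with the accession as filed and its product quenches rhodamine fluorescence; 0% = enzyme reaction without inhibitor and -100% = no enzyme wells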
#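 Fluorescence-quenching assay: 15 nM Sfp-PPTase preincubated 15 min at room temperature with compound, then 5 uM rhodamine-CoA and 12.5 uM BHQ-2-labelled YbbR peptide added. Fluorescence (ex 525/em 598 nm) read at start and after 30 min; difference gives rate.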
# L3MBTL1 block = blocks human L3MBTL1. Q9Y468. AlphaScreen L3MBTL1–H3K9me1 peptide binding. Potency, µM (highest dose often 57.1 µM), without a hit: top-dose activity, negative = inhibition, hits mostly inhibitors. actives 0.66% (n = 230,000). AID 485360; further: on the % scale 0 is the no-effect control and ±100 the full control effect; nearly all actives have a fitted effect of over 60% in size
#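 AlphaScreen assay: L3MBTL1 (50 nM final) was preincubated 30 min at room temperature with biotinylated H3(1-15)K9me1 peptide (75 nM final), then 30 min with library compounds; streptavidin donor and nickel chelate acceptor beads (10 ug/mL final) added, 30 min dark.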
# Starred values were filed as active, the others as inactive; ? = inconclusive; . = no result shown; [ ] = remark or other dose. Hits are enriched below; roughly 12% of the tested compounds scored in any of these assays. The call rests on the fitted dose curve; in most records, active means well fitted curve in the direction sought with a large enough effect; inconclusive means small, poorly fitted or top-dose-only effect, or another doubt; inactive means no such curve, though single readings can be large; an effect the other way counts as inactive or inconclusive. Potency means the concentration at half of the fitted maximal effect.
SMILES,G9a inh,JMJD2A Tudor inh,HP1b chromo inh,BAZ2B inh,Sfp inh,L3MBTL1 block
C/C(=N\NC(=O)c1ccc(O)cc1)c1ccc(N2CCOCC2)cc1,.,6%[11.4 µM],7%,0%,-5%,11%
O=C(CSCc1cnn(-c2ccccc2)c1-n1cccc1)NCCN1CCOCC1,4%,-12%,33%,0%,26%,.
O=C(Nc1ccccc1C(F)(F)F)NC1(C(=O)N2CCOCC2)CCCCC1,.,8.9µM*,-38%[57 µM],.,.,.
O=C(NCCc1ccccc1)C(=O)NCC(c1cccnc1)N1CCN(c2ccc(F)cc2)CC1 (centres undefined),-48%[59 µM],-30%,16%,?,.,.
O=c1cc(-c2ccccc2)oc2cc(O)ccc12,.,-13%,40%,.,-21%,.
O=C(O)COc1ccccc1/C=N/NC(=O)c1cccc(S(=O)(=O)N2CCOCC2)c1,14µM*,40µM*,0%,?,?,-6%
Cc1cc(-c2nnc(SCC(=O)Nc3cccc(Cl)c3)n2N)n[nH]1,3%,-2%,45%,56µM*,3%,.
CCC1CCCCN1C(=O)CNCC1CCCO1 (centres undefined),18µM*,-7%[11.4 µM],-24%,-39%,1%,5%
N#Cc1nc(-c2ccc(OCc3ccc(Cl)cc3)cc2)oc1N1CCCCC1,.,-6%[57.1 µM],4%[57 µM],.,.,.
CCc1ccc(Nc2n[n+](-c3ccccc3)c(-c3ccc(SC)cc3)s2)cc1,45µM*,?,27%,?,6%,-13%
O=C(CCN1C(=O)/C(=C/C=C/c2ccccc2)SC1=S)Nc1nc2ccccc2s1,?,-35%,1%,?,2%,-13%
O=C(O)c1ccc(CNc2ncnc3nc[nH]c23)cc1,.,-8%,32%,.,.,.
COc1ccc2sc(-c3ccccc3OC)c(C#CCCO)c2c1,-3%[0.501 µM],-33%,42%,79µM*,.,-5%
O=C(NCCC1CCCC1)c1cccs1,23%,9%,34%,-5%,8%,?
CCN1CCN(c2nc3ccccc3n3cnnc23)CC1,?,-13%,6%[57 µM],6%,-1%,.
Nc1ccc(N2CCCCC2)c(Cl)c1,45µM*,-34%,-32%,-26%,17%,-4%
CC1CCC(=O)N(CCOc2ccccc2)CC1 (centres undefined),-32%,?,9%,8%,3%,-1%
CC[C@H](C)[C@H](NC(=O)[C@H](Cc1ccc(O)cc1)NC(=O)[C@@H](NC(=O)[C@@H](N)CCCN=C(N)N)C(C)C)C(=O)N[C@@H](Cc1cnc[nH]1)C(=O)N1CCC[C@H]1C(=O)N[C@@H](Cc1ccccc1)C(=O)O,.,.,.,.,1%,.
CCc1cc2c(nc1CC)CCN(CC/C(C)=N/O[C@@H](C)c1cc(-c3c(C)cc(C)cc3C)no1)C2,35µM*,.,.,?,?,-1%
CCOC(=O)CC(NS(=O)(=O)c1ccc2[nH]cc(C(=O)O)c(=O)c2c1)c1ccc(OCC)c(OC)c1 (centres undefined),10µM*,22µM*,50µM*,28µM*,8%,.
CCC(CO)Oc1cc(NCc2ccncc2)c2ncn(C(C)C)c2c1 (centres undefined),.,-36%,52%,.,.,-1%
O=C(CSc1ncnc2c1oc1ccccc12)NCc1ccco1,14µM*,-32%,4%,50µM*,28µM*,?
Cc1cccc(/C=N/NC(=O)c2c(-c3ccccc3)noc2C)c1O,.,?,42%,25µM*,31%,.
CCc1ccc(NC(=O)CC2C(=O)N(c3cccc(OC)c3)C(=O)N2C2CCCC2)cc1 (centres undefined),7.9µM*,-31%,0%,?,.,.
COc1ccc(C(OCC(O)CNCCc2ccccc2)c2ccc(OC)cc2)cc1 (centres undefined),6%[0.501 µM],3.5µM*,?,32µM*,-27%,.
SMILES,G9a inh,JMJD2A Tudor inh,HP1b chromo inh,BAZ2B inh,Sfp inh,L3MBTL1 block
CN(C)c1ncc(C2=C(Cl)C(=O)C(N3CCCC3)=C(Cl)C2=O)s1,.,11µM*,-84%,.,.,.
O=C1CN(C(=O)Cc2ccc(F)cc2)C(c2ccccc2)c2cc(Br)ccc2N1 (centres undefined),-46%[59 µM],-25%,15%,-10%,.,.
CCOc1cc(CNc2ccc3cn[nH]c3c2)ccc1OC,28µM*,?,6%,?,-13%,.
O=C(NC(=S)NNC(=O)c1cccs1)c1ccccc1,8.9µM*,-18%,11%,6%,-21%,.
COc1ccc(C[C@H](N)C(=O)N[C@H]2[C@@H](O)[C@H](n3cnc4c(N(C)C)ncnc43)O[C@@H]2CO)cc1,?,79µM*,-3%,-6%,.,8%
CCOC(=O)c1cc(CC)sc1NC(=O)COc1ccccc1C,-26%[59 µM],-5%,49%,1%,.,.
O=C(COc1ccccc1/C=C\c1nc(O)c([N+](=O)[O-])c(=O)[nH]1)Nc1ccccc1,50µM*,-22%,-10%,?,-5%,-21%
COc1cc(OC)cc(-c2nnc(SCC(=O)N3CCCC3)o2)c1,10%[59 µM],-9%,25%,7%,9%,-5%
O=c1[nH][nH]cc1C=Nc1ccccc1Cl,-8%,-14%,18%,-33%,12%,23%
Cc1cc(C)c2nc3s/c(=C/c4ccc5c(c4)n(C)c(=O)n5C)c(=O)n3c2c1,?,.,.,?,20µM*,-1%
CCc1cnc2c(c1SCC(=O)N1CCCCC1)c(=O)n(C)c(=O)n2C,-3%[59 µM],-10%,-11%,-4%,.,.
Cc1ccc(NC(=O)c2ccc3c(c2)NC(=O)c2ccccc2S3)cc1,0%[59 µM],-11%,31%,4%,.,.
Cc1ccc(S(=O)(=O)Nc2nc3ccccc3nc2N2CCN(c3ccccc3F)CC2)cc1,-49%[59 µM],-29%,12%,?,-16%,.
Cc1cccc(NC(=S)N/N=C2/CCCCc3ccccc32)c1,-10%[59 µM],?,?,40µM*,1%,?
O=C(N/N=C/c1ccccn1)c1ccc(NC(=O)c2ccccc2Cl)cc1,3%,-29%,-1%,-3%,-12%,.
CCCCC(CC)C(=O)Nc1ccc(Nc2ccccc2)cc1 (centres undefined),?,?,-25%,?,22%,-3%
CCOC(=O)N1CCC(NC(=O)c2cccs2)CC1,-1%,-9%,15%,-10%,6%,-9%
Cc1ccc2cc(COC(=O)c3ccncc3)c(=O)[nH]c2c1,50µM*,-14%,8%,12%,-9%,11%
Cc1ccc(CN2CCSc3ccc(C(=O)N4CCN(c5ccccc5)CC4)cc32)cc1,18µM*,?,0%,-16%,.,.
CC1(C)NC(=O)N(CC(=O)OCc2cc(=O)n3cc(Br)ccc3n2)C1=O,0%,-3%,21%,.,15%,-10%
COc1ccc(NC(=O)CC2Nc3ccccc3NC2=O)c([N+](=O)[O-])c1 (centres undefined),50µM*,-9%,1%,-15%,19%,1%
CCc1cccc(NC(=O)C(NS(=O)(=O)c2ccc3nc(C)sc3c2)C(C)C)c1 (centres undefined),-1%[59 µM],-2%,38%,5%,.,.

# Bioassay records from PubChem BioAssay.
